Assay outcomes deposited in PubChem by National Center for Advancing Translational Sciences (NCATS).
A selection: hits, their analogues and other compounds. The true share with any hit is near 5.2%.
IDH1 R132H inh: inhibitors of human mutant IDH1 R132H; 390,000 tested, 0.093% active; AID 602179; O75874; IDH1-R132H enzyme, NADPH consumption, diaphorase/resazurin fluorescence; Potency, µM (top dose mostly 76.6 µM), for inactives: top-dose activity change, negative = inhibition, hits mostly inhibitors; note: nearly all actives have a fitted effect of over 65% in size
Target sequence (O75874 whole entry R132H, stated change not applied): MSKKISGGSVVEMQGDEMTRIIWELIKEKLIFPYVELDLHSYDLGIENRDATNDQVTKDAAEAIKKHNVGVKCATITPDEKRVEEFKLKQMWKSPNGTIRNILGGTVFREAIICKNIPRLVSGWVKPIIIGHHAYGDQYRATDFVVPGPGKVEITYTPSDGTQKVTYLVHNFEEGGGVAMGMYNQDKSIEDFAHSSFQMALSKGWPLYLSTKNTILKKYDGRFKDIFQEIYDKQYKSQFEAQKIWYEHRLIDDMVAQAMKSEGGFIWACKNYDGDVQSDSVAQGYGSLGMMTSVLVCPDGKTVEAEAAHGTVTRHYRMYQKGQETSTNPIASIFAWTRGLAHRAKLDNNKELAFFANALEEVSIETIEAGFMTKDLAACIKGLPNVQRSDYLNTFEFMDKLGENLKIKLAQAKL
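IDH1-R132H (0.5 ug/mL dispensed) in pH 7.5 Tris buffer was preincubated 30 min with compound, then given a substrate mix of 0.016 mM NADPH and 2 mM alpha-KG for 80 min at room temperature; remaining NADPH was read by diaphorase/resazurin fluorescence.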
VDR inhibitor: vitamin D3 receptor (human) inhibition. 400,000 tested, 0.93% active. VDR-SRC2-3 peptide fluorescence polarization, 2 h. Potency, µM, without a hit: max response, negative = inhibition, usual class: inhibitors. P11473
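Compounds are added to VDR with labelled SRC2-3 coactivator peptide and held 2 h at room temperature. Inhibition of the VDR–peptide interaction is then read as a change in fluorescence polarization.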
PLK1 PBD block: PLK1 (human) polo-box domain binding inhibition. Plk1 PBD binding of FITC phosphopeptide, fluorescence polarization. P53350. 360,000 tested, 2.8% active. Potency, µM, inactives show max response, negative = inhibition, hits mostly inhibitors. AID 720504; note: series mostly up to about 57 µM; nearly all actives have a fitted effect of over 65% in size
Sfp PPTase inh: inhibitors of Bacillus subtilis Sfp phosphopantetheinyl transferase; AID 1490; Potency, µM, for inactives: largest response in the series, negative = inhibition, actives largely listed as inhibitors; Q9F4F7; 310,000 tested, 3.5% active; Biochemical Sfp PPTase activity, qHTS;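 note: the enzyme is Sfp with the accession as filed and its product quenches rhodamine fluorescence; 0% = enzyme reaction without inhibitor and -100% = no enzyme wells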
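Compounds were incubated with enzyme (final 15 nM) for 15 min at room temperature before substrate addition started the reaction. Fluorescence at 525 nm excitation, 598 nm emission was recorded immediately and after 30 minutes.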
TrxR1 inh: rat TrxR1 inhibition. 390,000 tested, 1% active. O89049. recombinant rTrxR1, NADPH fluorescence consumption, selenite substrate. Potency, µM (top dose mostly 114 µM), for inactives: at the highest dose activity change, negative = inhibition, most hits filed as inhibitors; note: nearly all actives have a fitted effect of over 65% in size
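Rat TrxR1 (90 nM in the dispensed reagent) was pre-reduced with 400 uM NADPH for 5 min at room temperature, then incubated with compound for 15 min. After 400 uM selenite was added, NADPH fluorescence (Ex 340/Em 450 nm) was followed for 8 min.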
TrxR1 substrate: rat thioredoxin reductase 1 substrate activity; O89049; purified TrxR1 substrate turnover, NADPH consumption readout; Potency, µM (highest dose often 114 µM), for inactives: at the top dose activity change, negative = substrate turnover; 390,000 tested, 0.01% active; note: nearly all actives have a fitted effect of over 50% in size
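Rat TrxR1, dispensed at 90 nM, was prereduced with 400 uM NADPH (final) for 5 min at ~22 deg C, then incubated with compound 15 min before 400 uM selenite. A first-read NADPH fluorescence drop versus no-compound background flagged substrates.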
An asterisk follows results filed as active; [ ] = dose if it differs, or a comment. Calls come from the whole dose curve; as a rule, active = well fitted curve in the direction sought with a large enough effect; inconclusive = small, poorly fitted or top-dose-only effect, or another doubt; inactive = no such curve, though single readings can be large; an effect the other way counts as inactive or inconclusive. Unless noted, % is set by controls: 0 for no effect and ±100 for the full control effect; potency is the fitted concentration of half-maximal effect.

Screening COc1cc(C(=O)O)nc2ccccc12 returned IDH1 R132H inh 6%, VDR inhibitor -7%, PLK1 PBD block 3%, Sfp PPTase inh 63µM*, TrxR1 inh 5% and TrxR1 substrate 2%.
CCOC(=O)c1[nH]c(C)c(CCC(=O)Nc2cc(C)ccc2OC)c1C was read as IDH1 R132H inh -10%, VDR inhibitor 12%, TrxR1 inh 27%[57.1 µM] and TrxR1 substrate 3%[57.1 µM].
For O=C(O)/C=C/C(=O)N1CCN(c2ccc(F)cc2)CC1 the results were IDH1 R132H inh 9%, VDR inhibitor -6%, PLK1 PBD block 19µM*, Sfp PPTase inh -6%, TrxR1 inh 15%[57.1 µM] and TrxR1 substrate 11%.
Screening O=c1c2ccccc2nc(SCc2nnc(-c3ccccc3Br)o2)n1-c1ccccc1 returned IDH1 R132H inh -1%, VDR inhibitor -2%, PLK1 PBD block -1%, Sfp PPTase inh 9%, TrxR1 inh 22% and TrxR1 substrate 6%.
CCCCCCCCOC(=O)c1cc([N+](=O)[O-])c(Sc2ncnc3nc[nH]c23)c([N+](=O)[O-])c1 was read as IDH1 R132H inh 2%, VDR inhibitor inconclusive, PLK1 PBD block -29%, TrxR1 inh 40µM* and TrxR1 substrate -7%.
`Cc1cc(/C=C2\SC(=S)NC2=O)c(C)n1C` gave IDH1 R132H inh -6%, VDR inhibitor -5%, PLK1 PBD block -9%, Sfp PPTase inh -8%, TrxR1 inh 25µM* and TrxR1 substrate -18%.
For COc1ccc(CNC(=O)c2ccc3c(c2)N(C)C(=O)CS3=O)cc1 (stereo not drawn) the results were IDH1 R132H inh -5%, VDR inhibitor -18%, PLK1 PBD block 0%, Sfp PPTase inh 45µM*, TrxR1 inh 26% and TrxR1 substrate 1%.
O=C1C=C(c2ccccc2)C(c2ccccc2)C1O (stereo not drawn) was read as IDH1 R132H inh -4%, VDR inhibitor inconclusive, PLK1 PBD block -9%, TrxR1 inh 0%[11.4 µM] and TrxR1 substrate 2%[11.4 µM].
For CCOc1ccc(C(C)=O)cc1N1C(=O)C2C3C=CC(O3)C2C1=O (stereo not drawn) the results were IDH1 R132H inh -1%, VDR inhibitor 22µM*, PLK1 PBD block 27µM*, Sfp PPTase inh 7.9µM*, TrxR1 inh 3.2µM* and TrxR1 substrate 7%.
Screening CCOC(=O)N1CCN(C(=O)CSc2nnc(-c3cc(OC)ccc3OC)o2)CC1 returned IDH1 R132H inh 8%, VDR inhibitor inconclusive, PLK1 PBD block 3.4µM*, Sfp PPTase inh 7%, TrxR1 inh 20%[57.1 µM] and TrxR1 substrate -7%.
CCN1C(=O)[C@H]2[C@H]3[C@H](O)[C@H](O)C/C(=N/O[C@@H](C)CN4CCCCc5nc(C)c(C)cc54)[C@@H]3CC[C@@H]2C1=O was read as Sfp PPTase inh 10%.
Screening CCN(CC)C(=O)CSC1=C(C#N)C(c2ccco2)C(C(=O)OCCOC)=C(C)N1 (stereo not drawn) returned IDH1 R132H inh 6%, VDR inhibitor -6%, PLK1 PBD block -3%, Sfp PPTase inh 56µM*, TrxR1 inh inconclusive and TrxR1 substrate -14%.
For Cn1c(=O)c2c(nc(OC/C=C/c3ccccc3)n2C)n(C)c1=O the results were IDH1 R132H inh 9%, VDR inhibitor -5%, PLK1 PBD block -16%, TrxR1 inh 45µM* and TrxR1 substrate 8%.
For COc1cccc(CN2Cc3cccc4c3[C@H](C=CC4)CC2=O)c1 the results were TrxR1 inh -13% and TrxR1 substrate 1%.
For O=S(=O)(CCSc1nc2ccccc2o1)c1nc2ccccc2s1 the results were IDH1 R132H inh 9%, VDR inhibitor -25%, PLK1 PBD block inconclusive, Sfp PPTase inh 9%, TrxR1 inh 1.1µM* and TrxR1 substrate 3%[57.1 µM].
`Cc1ccc(C(=O)N/N=C2\CC3CC=CC23)c(C)c1` (stereo not drawn) gave IDH1 R132H inh 3%, VDR inhibitor 1%, PLK1 PBD block -5%, Sfp PPTase inh 4%, TrxR1 inh 9% and TrxR1 substrate -2%.
COc1ccc(OC)c(S(=O)(=O)CC(=O)c2cc3ccc(OC)cc3oc2=O)c1 was read as IDH1 R132H inh 4%, VDR inhibitor -9%, PLK1 PBD block -3%, Sfp PPTase inh -10%, TrxR1 inh 15% and TrxR1 substrate 2%.
`CC(C(=O)Nc1ccc2c(c1)OCO2)c1ccc([N+](=O)[O-])cc1` (stereo not drawn) gave IDH1 R132H inh -5%, VDR inhibitor 5%, PLK1 PBD block -11%, Sfp PPTase inh 0%, TrxR1 inh 7%[57.1 µM] and TrxR1 substrate 1%[57.1 µM].
Screening CCN(CC(=O)NCc1ccc(F)cc1)C(=O)/C=C/c1cccs1 returned IDH1 R132H inh -1%, VDR inhibitor 11%, PLK1 PBD block 27µM*, Sfp PPTase inh 2%, TrxR1 inh 14%[57.1 µM] and TrxR1 substrate 1%[57.1 µM].
`COc1ccc(Cl)cc1NC(=O)CSC1=Nc2ccccc2C2=NC(CC(=O)NC3CCCCC3)C(=O)N12` (stereo not drawn) gave IDH1 R132H inh -15%, VDR inhibitor -14%, TrxR1 inh -18% and TrxR1 substrate -9%.
`Cc1ccc(C2/C(=C(\O)c3cnn(-c4ccccc4)c3C)C(=O)C(=O)N2CCN(C)C)o1` (stereo not drawn) gave IDH1 R132H inh 0%, VDR inhibitor -29%, PLK1 PBD block -16%, Sfp PPTase inh inconclusive, TrxR1 inh -63% and TrxR1 substrate 6%[57.1 µM].
Screening CC(C)c1ccc(C2CC(=O)N3CN(C)CSC3=C2C#N)cc1 (stereo not drawn) returned IDH1 R132H inh 1%, VDR inhibitor inconclusive, PLK1 PBD block 4.7µM*, Sfp PPTase inh 4.5µM*, TrxR1 inh -6%[57.1 µM] and TrxR1 substrate -6%[57.1 µM].
`CCc1c(C)sc(NC(=O)/C=C/C(=O)O)c1C(N)=O` gave IDH1 R132H inh -1%, VDR inhibitor -8%, PLK1 PBD block -16%, Sfp PPTase inh -81%, TrxR1 inh -11% and TrxR1 substrate -7%.
For COC(=O)c1ccccc1NC(=S)NC(=O)c1ccccc1C the results were IDH1 R132H inh 3%, VDR inhibitor -5%, PLK1 PBD block -27%, Sfp PPTase inh -3%, TrxR1 inh 11µM* and TrxR1 substrate 6%.
Screening Cc1cc(Br)c(NC(=O)CCl)c(Br)c1 returned IDH1 R132H inh -5%, VDR inhibitor 9%, PLK1 PBD block -13%, Sfp PPTase inh 8%, TrxR1 inh inconclusive and TrxR1 substrate 1%.
Screening O=C(COC(=O)/C=C/c1ccco1)Nc1cccc([N+](=O)[O-])c1 returned IDH1 R132H inh 4%, VDR inhibitor -12%, PLK1 PBD block -19%, Sfp PPTase inh 32µM*, TrxR1 inh 11%[0.457 µM] and TrxR1 substrate 3%.
Screening CC(C)OC(=O)c1nn2c(C(F)(F)F)cc(-c3ccc(Br)o3)nc2c1Br returned IDH1 R132H inh -2%, VDR inhibitor -4%, PLK1 PBD block inconclusive, Sfp PPTase inh 1%, TrxR1 inh 25µM* and TrxR1 substrate 5%.
